Source: PubChem BioAssay (NCATS)
Results filed as inconclusive are left out. The source made the active and inactive calls. Unless noted, calls come from the whole dose curve.

Columns and labels:
[1] = target: Lysosomal acid glucosylceramidase (Homo sapiens) (UniProt P04062); assay: Glucocerebrosidase-p2 (AID 348; in the data active = potency below about 10 µM; note: potency is the fitted concentration of half-maximal effect); conditions: purified GBA, blue fluorogenic substrate, 40 min
Summary of the method: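 Compounds titrated from 0.6 nM upwards against 0.2 nM enzyme in pH 5.9 citric acid/KH2PO4, taurocholate, tween-20; blue fluorogenic substrate 80 uM, 40 min room temperature, stopped and read Ex 365/Em 440 for AC50.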

[2] = target: Cytochrome P450 1A2 (Homo sapiens) (UniProt P05177); assay: p450-cyp1a2 (AID 410); conditions: recombinant CYP1A2, luciferin-ME demethylation, luminescence; series mostly up to 11.4 µM; note: potency is the fitted concentration of half-maximal effect;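 for activity change, negative = inhibition: -100% = full effect of reference inhibitor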
Summary of the method: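 Inhibition was calculated relative to 57 uM furafylline (full inhibition). The reaction used human CYP1A2 at 20nM with Luciferin-ME at its Km, 100uM, driven by an NADPH-regenerating system for 60 min at room temperature.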

[3] = Stat Signaling Pathway (AID 446; active = well fitted curve in either direction with a large enough effect, not every such curve was filed as active;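 note: ME-180 cervical cancer cells given 40 pM IL-6 alongside compound; SIE-controlled beta-lactamase reporter measured as 460/530 nm FRET emission ratio; % is set by controls: 0 for no effect and ±100 for the full control effect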); conditions: ME-180 SIE beta-lactamase reporter, IL-6 stimulated, 5 h; at 7.69 µM (top of the series) unless noted
Summary of the method: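 ME-180 cells carrying a SIE-driven beta-lactamase reporter are stimulated with 40 pM IL-6 for 5 h at 37C in the presence of compound. The 460/530 nm FRET substrate ratio is read after 2.5 h at RT. Data are normalised to 300 pM IL-6 and to 125 nM JAK inhibitor controls.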

[4] = target: Glucocorticoid receptor (Homo sapiens) (UniProt P04150); assay: GR-GFP Redistribution (AID 450;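 active = compounds whose dose series gives a full or clear partial fitted curve of increased nuclear translocation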; note: potency is the fitted concentration of half-maximal effect); conditions: U2OS GR-GFP nuclear translocation, laser cytometry, 2 h
[5] = target: Glucocorticoid receptor (Homo sapiens) (UniProt P04150); assay: GR-EFC Redistribution (AID 451); conditions: CHO-K1 GR-EFC translocation, beta-gal luminescence, 2 h; note: potency is the fitted concentration of half-maximal effect
Summary of the method: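 CHO-K1 cells expressing nuclear EA and GR-ED fragments of b-gal; compounds titrated up to 46 uM final, 2 h at 37 C. GR nuclear translocation read as complemented b-gal luminescence after 1 h RT detection.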

[6] = target: Mitogen-activated protein kinase 10 (Mus musculus) (UniProt Q61831); assay: JNK3 AlphaScreen Assay (AID 530; active = well fitted curve in either direction with a large enough effect, not every such curve was filed as active;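 note: kinase came from lysate of stimulated human HepG2 cells; signal reports phosphorylation of biotinylated GST-cJun 1-79 at Ser73 with 10 µM ATP; % is set by controls: 0 for no effect and ±100 for the full control effect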); conditions: JNK3 lysate, c-Jun phosphorylation; series mostly up to 11.4 µM
Summary of the method: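 qHTS format: compounds tested as titrations against IL-1beta/TNF-alpha-activated HepG2 lysate JNK3 with biotin-GST-cJun substrate and 10 uM ATP at room temperature. Loss of anti-phospho-cJun AlphaScreen signal indicates inhibition.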

[7] = target: 3',5'-cyclic-AMP phosphodiesterase 4B (Homo sapiens) (UniProt Q07343); assay: qHTS Assay for Inhibitors of PDE-IV (AID 607; active = well fitted activation curve with a large enough effect in the main read-out, with a control signal flat, not every such curve was filed as active; note: % of control where 0% means no effect); conditions: HEK293 ACTOne CNG channel cells, membrane potential fluorescence; series mostly up to 22.9 µM
Summary of the method: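 HEK293 ACTOne cells with CNG channel (1000/well), endogenous PDE4; membrane potential dye, compounds up to 22.9 uM final. Fluorescence Ex 535/Em 590; RO 20-1724 (100 uM final) as reference.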

[8] = target: Cytochrome P450 2C9 (Homo sapiens) (UniProt P11712); assay: qHTS Assay for Inhibitors and Substrates of Cytochrome P450 2C9 (AID 883; active = well fitted curve in the direction sought with a large enough effect; an effect the other way counts as inactive or inconclusive; note: nearly all actives have a fitted effect of over 60% in size; note: potency is the fitted concentration of half-maximal effect; for activity change, negative = inhibition: % is set by controls: 0 for no effect and ±100 for the full control effect); conditions: recombinant CYP2C9, luciferin-H luminescence, 60 min; series mostly up to 11.4 µM
Summary of the method: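 Human CYP2C9 (10nM) with Luciferin-H at 100uM (its KM) in 25mM KPO4; compound preincubated 10 min at 37C, then NADPH regeneration for 60 min at 37C. Luciferin read by luminescence after detection reagent; normalized to 57uM sulphaphenazole as full inhibition.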

[9] = target: Cytochrome P450 2C19 (Homo sapiens) (UniProt P33261); assay: qHTS Assay for Inhibitors and Substrates of Cytochrome P450 2C19 (AID 899; active = well fitted curve in the direction sought with a large enough effect; an effect the other way counts as inactive or inconclusive; note: nearly all actives have a fitted effect of over 60% in size; note: potency is the fitted concentration of half-maximal effect); conditions: recombinant CYP2C19, luciferin-H EGE luminescence; series mostly up to 11.4 µM
Summary of the method: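 5 nM human CYP2C19 with 10uM Luciferin-H EGE (at KM) in 50mM KPO4, compound preincubated 10 min at 37C, then NADPH regeneration for 60 min at 37C. Luciferin read by luminescence after detection reagent; normalized to 57uM ketoconazole as full inhibition.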

[10] = target: Cytochrome P450 3A4 (Homo sapiens) (UniProt P08684); assay: qHTS Assay for Activators of Cytochrome P450 3A4 (AID 885; active = well fitted curve in the direction sought with a large enough effect; an effect the other way counts as inactive or inconclusive; note: nearly all actives have a fitted effect of over 65% in size); conditions: recombinant CYP3A4, Luciferin-PPXE luminescence, 60 min; series mostly up to 11.4 µM
Summary of the method: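 Human CYP3A4 (20 nM) with Luciferin-PPXE at 25 uM (its KM) in 200 mM KPO4; 10 min compound preincubation, then NADPH regeneration and 60 min reaction at RT. Luciferin read by luminescence; normalized to 57 uM ketoconazole full inhibition.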

[11] = qHTS Assay for Identification of Small Molecule Agonists for Hypoxia Response Element Signaling Pathway (AID 914; active = well fitted activation curve with a large enough effect in the signal ratio, with a control signal flat, not every such curve was filed as active; the % refers to the signal ratio; note: potency is the fitted concentration of half-maximal effect; for activation: % of control where 0% means no effect); conditions: ME-180 (cervical carcinoma) HRE-bla reporter, beta-lactamase ratio, CoCl2, 17 h; activation: stronger effect = higher value
Summary of the method: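 In Opti-MEM containing 0.5% dialyzed FBS and 10 mM HEPES, ME-180 HRE-bla cells received a compound titration and EC50 CoCl2. They were incubated 17 hours, then CCF4-loaded 2.5 hours at room temperature before ratio reading.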

[12] = NFAT Signaling Pathway (AID 444; active = well fitted curve in either direction with a large enough effect, not every such curve was filed as active;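 note: carbachol stimulus at about its EC50 of 1 µM final; % is set by controls: 0 for no effect and ±100 for the full control effect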); conditions: Jurkat NFAT-bla M1, carbachol, beta-lactamase ratio, 5 h; at 7.69 µM (top of the series) unless noted
Summary of the method: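 Jurkat cells with NFAT-driven β-lactamase reporter and co-expressed M1 receptor, stimulated with carbachol (final 1 uM, ~EC50), compound titration, 5 h at 37 °C. CCF4 loaded 1 h at RT; 460/530 nm ratio gave %activity and AC50.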

[13] = target: Cytochrome P450 3A4 (Homo sapiens) (UniProt P08684); assay: qHTS Assay for Inhibitors and Substrates of Cytochrome P450 3A4 (AID 884; active = well fitted curve in the direction sought with a large enough effect; an effect the other way counts as inactive or inconclusive; note: nearly all actives have a fitted effect of over 50% in size; note: potency is the fitted concentration of half-maximal effect); conditions: recombinant CYP3A4, Luciferin-PPXE luminescence; series mostly up to 57.1 µM
Summary of the method: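 20 nM human CYP3A4 with 25 uM Luciferin-PPXE (at KM) in 200 mM KPO4, preincubated 10 min with compound; NADPH regeneration started a 60 min RT reaction. Luciferin detected by luminescence, normalized to 57 uM ketoconazole as full inhibition.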

[14] = target: Cytochrome P450 2D6 (Homo sapiens) (UniProt P10635); assay: qHTS Assay for Inhibitors and Substrates of Cytochrome P450 2D6 (AID 891; active = well fitted curve in the direction sought with a large enough effect; an effect the other way counts as inactive or inconclusive; note: potency is the fitted concentration of half-maximal effect; nearly all actives have a fitted effect of over 60% in size); conditions: recombinant CYP2D6, luciferin-ME EGE luminescence; series mostly up to 11.4 µM
Summary of the method: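 Human CYP2D6 (5 nM) with 30 uM Luciferin-ME EGE (at Km) in 100 mM KPO4, compound preincubated 10 min, then NADPH regeneration system for 60 min at room temperature. Luciferin read by luminescence; normalized to 1.43 uM quinidine.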

[15] = Confirmation and Secondary Assay for Modulators of Hemoglobin Beta Chain Splicing at IVS2 654 locus (AID 910; active = well fitted curve in the direction sought with a large enough effect; an effect the other way counts as inactive or inconclusive;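 note: HeLa cells stably carrying EGFP split by mutant beta-globin IVS2-654 intron; % of control where 0% means no effect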); conditions: HeLa EGFP-654 splicing reporter, GFP fluorescence, 48 h; series mostly up to 38.3 µM
Summary of the method: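 HeLa cells stably expressing EGFP interrupted by β-globin IVS2-654 intron, seeded overnight in Opti-MEM/2% FCS, then treated 2 days at 37 °C. Restored splicing read as total peak GFP intensity per well by laser scanning cytometry (488 nm excitation, 500–520 nm emission); 500 nM antisense PNA as control.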

[16] = Confirmation and Secondary Assay for Modulators of Hemoglobin Beta Chain Splicing at IVS2 705 locus (AID 930; active = well fitted curve in the direction sought with a large enough effect; an effect the other way counts as inactive or inconclusive;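 note: HeLa cells stably expressing the EGFP-705 splicing reporter; GFP fluorescence per well restored by corrected splicing of the IVS2-705 intron in EGFP; % of control where 0% means no effect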); conditions: HeLa EGFP-705 splicing reporter, GFP fluorescence, 48 h; series mostly up to 38.3 µM
Summary of the method: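 Per-well GFP, captured at 1 x 8 µm resolution with 488 nm excitation, served as the read-out for HeLa EGFP-705 cells incubated 2 days with test compound versus DMSO.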

Sequence of Cytochrome P450 1A2 (Homo sapiens) (P05177 whole entry, looked up): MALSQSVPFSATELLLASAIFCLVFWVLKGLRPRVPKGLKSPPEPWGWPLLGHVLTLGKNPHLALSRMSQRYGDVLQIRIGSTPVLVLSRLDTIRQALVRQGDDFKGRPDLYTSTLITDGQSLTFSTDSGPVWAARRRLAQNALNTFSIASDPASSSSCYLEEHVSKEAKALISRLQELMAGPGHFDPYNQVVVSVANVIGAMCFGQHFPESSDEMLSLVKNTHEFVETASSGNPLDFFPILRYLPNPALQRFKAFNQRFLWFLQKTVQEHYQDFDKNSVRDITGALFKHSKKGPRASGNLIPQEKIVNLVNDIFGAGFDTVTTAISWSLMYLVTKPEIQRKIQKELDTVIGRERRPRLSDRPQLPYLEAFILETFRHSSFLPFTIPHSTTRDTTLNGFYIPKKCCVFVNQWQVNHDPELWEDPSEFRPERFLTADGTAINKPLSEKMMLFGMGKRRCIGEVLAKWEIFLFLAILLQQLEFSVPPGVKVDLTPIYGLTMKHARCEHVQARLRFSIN
Sequence of Cytochrome P450 2C19 (Homo sapiens) (P33261 whole entry, looked up): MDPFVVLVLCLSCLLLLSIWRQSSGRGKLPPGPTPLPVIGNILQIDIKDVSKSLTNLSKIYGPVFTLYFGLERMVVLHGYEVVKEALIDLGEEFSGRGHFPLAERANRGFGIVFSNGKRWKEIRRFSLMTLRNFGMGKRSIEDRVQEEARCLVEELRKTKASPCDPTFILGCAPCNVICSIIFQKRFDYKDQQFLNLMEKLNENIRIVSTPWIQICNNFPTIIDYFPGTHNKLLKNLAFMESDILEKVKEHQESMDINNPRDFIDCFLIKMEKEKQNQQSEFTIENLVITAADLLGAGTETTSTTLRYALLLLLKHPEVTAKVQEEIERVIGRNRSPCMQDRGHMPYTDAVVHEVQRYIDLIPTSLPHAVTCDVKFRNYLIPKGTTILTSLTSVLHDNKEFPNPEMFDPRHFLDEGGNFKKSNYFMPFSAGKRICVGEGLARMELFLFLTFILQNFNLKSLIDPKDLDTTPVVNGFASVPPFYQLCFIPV
Sequence of Lysosomal acid glucosylceramidase (Homo sapiens) (P04062 whole entry, looked up): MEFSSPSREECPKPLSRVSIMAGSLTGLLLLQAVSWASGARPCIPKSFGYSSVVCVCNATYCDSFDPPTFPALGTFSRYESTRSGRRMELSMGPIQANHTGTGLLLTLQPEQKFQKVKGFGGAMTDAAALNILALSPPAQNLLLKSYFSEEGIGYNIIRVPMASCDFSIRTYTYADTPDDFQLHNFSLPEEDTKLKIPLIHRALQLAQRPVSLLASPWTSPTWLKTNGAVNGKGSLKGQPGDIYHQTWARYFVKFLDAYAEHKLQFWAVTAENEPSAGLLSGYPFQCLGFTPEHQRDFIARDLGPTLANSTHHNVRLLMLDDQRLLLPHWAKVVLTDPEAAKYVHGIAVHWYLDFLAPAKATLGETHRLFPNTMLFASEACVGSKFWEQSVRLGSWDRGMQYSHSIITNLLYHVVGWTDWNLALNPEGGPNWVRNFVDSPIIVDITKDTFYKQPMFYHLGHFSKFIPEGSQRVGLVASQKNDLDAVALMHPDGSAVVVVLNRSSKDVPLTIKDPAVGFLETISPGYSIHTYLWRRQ
Sequence of Glucocorticoid receptor (Homo sapiens) (P04150 whole entry, looked up, the tested form may be a part): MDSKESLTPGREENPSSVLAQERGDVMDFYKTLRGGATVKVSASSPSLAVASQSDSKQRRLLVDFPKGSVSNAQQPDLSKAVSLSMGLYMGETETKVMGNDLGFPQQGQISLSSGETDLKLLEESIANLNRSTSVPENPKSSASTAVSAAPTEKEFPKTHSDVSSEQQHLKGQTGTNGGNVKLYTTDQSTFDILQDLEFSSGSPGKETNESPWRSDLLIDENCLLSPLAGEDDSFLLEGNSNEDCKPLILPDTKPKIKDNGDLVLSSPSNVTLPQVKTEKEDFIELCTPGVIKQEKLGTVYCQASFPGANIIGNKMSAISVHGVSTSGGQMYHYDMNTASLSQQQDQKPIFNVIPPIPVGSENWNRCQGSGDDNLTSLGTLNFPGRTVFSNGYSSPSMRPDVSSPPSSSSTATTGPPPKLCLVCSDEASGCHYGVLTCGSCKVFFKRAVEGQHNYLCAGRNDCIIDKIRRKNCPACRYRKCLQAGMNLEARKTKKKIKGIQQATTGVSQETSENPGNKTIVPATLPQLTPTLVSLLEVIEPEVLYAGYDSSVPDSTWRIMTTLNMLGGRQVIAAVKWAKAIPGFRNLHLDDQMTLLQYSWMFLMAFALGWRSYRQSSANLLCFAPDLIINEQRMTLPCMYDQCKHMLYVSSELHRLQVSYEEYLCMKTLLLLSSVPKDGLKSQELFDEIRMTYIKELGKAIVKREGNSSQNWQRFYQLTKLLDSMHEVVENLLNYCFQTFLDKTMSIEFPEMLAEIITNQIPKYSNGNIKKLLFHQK
Sequence of 3',5'-cyclic-AMP phosphodiesterase 4B (Homo sapiens) (Q07343 whole entry, looked up): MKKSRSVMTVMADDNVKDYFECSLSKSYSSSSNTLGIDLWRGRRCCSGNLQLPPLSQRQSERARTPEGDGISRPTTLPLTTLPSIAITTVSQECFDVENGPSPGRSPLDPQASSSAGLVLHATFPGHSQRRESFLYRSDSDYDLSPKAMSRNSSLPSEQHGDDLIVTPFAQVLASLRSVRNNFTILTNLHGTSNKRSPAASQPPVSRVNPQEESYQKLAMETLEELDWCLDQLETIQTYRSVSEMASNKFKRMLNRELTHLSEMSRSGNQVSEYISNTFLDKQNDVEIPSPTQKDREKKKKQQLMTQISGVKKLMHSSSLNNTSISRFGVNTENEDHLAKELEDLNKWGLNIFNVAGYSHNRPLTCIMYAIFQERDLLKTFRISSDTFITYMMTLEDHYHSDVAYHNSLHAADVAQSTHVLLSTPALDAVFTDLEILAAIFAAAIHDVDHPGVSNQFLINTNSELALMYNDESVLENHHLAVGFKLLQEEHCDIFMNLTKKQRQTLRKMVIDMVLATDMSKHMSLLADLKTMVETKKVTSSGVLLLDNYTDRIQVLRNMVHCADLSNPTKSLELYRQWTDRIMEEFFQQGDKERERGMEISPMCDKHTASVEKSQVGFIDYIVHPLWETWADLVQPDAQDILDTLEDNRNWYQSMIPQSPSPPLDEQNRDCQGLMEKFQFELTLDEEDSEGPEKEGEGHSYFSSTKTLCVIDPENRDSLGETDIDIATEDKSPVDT
Sequence of Cytochrome P450 3A4 (Homo sapiens) (P08684 whole entry, looked up): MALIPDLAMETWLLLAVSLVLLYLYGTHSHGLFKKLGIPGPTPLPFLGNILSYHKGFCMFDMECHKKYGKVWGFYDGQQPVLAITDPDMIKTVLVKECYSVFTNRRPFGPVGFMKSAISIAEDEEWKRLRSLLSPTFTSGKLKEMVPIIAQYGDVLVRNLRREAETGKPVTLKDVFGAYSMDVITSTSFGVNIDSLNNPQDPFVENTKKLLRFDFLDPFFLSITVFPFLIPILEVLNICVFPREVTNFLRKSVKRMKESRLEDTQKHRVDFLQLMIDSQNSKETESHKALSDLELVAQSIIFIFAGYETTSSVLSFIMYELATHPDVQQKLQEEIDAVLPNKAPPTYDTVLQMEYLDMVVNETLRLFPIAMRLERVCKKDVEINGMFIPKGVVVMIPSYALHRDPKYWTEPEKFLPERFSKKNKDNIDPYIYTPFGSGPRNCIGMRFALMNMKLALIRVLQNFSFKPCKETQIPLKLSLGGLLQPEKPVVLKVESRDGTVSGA
Sequence of Cytochrome P450 2C9 (Homo sapiens) (P11712 whole entry, looked up): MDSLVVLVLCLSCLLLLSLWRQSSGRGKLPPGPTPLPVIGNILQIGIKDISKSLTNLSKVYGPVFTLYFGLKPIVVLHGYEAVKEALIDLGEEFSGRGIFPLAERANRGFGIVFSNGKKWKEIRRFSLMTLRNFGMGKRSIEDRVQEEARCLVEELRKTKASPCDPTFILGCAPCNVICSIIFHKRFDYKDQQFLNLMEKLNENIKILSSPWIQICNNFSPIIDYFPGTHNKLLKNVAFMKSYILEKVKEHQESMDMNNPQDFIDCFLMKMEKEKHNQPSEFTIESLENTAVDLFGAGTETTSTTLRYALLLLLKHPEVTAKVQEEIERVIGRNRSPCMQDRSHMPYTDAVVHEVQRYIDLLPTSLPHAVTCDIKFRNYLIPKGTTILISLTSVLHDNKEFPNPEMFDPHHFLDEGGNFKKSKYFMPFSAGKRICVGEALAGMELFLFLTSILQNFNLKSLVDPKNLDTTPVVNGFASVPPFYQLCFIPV
Sequence of Cytochrome P450 2D6 (Homo sapiens) (P10635 whole entry, looked up): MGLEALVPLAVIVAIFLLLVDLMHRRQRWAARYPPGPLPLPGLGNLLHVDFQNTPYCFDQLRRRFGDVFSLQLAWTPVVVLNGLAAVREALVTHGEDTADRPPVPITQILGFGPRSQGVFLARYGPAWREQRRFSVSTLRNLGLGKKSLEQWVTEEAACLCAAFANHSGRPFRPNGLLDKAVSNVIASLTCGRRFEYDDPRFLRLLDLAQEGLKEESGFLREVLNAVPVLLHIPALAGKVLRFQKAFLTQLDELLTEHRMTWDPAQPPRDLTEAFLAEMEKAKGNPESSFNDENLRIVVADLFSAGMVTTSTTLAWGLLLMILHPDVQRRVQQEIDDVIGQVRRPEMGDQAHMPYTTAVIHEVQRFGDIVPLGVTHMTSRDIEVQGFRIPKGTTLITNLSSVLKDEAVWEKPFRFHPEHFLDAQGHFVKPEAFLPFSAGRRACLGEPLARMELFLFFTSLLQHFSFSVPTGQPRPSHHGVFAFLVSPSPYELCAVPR

Nc1nc(Sc2ccc([N+](=O)[O-])c3nonc23)c2[nH]cnc2n1
active: Potency [8] 3.16 µM | Potency [9] 1.58 µM
inactive: Potency [1] > 11.4 µM | activity change, negative = inhibition [2] -26.1% [at 2.29 µM] | activity, negative = inhibition [3] -12.4% | Potency [4] > 46 µM | Potency [5] > 9.22 µM | Potency [6] | Potency [7]

COCCn1c(=O)c(-c2cccc(C#N)c2)nc2cnc(N3CCNCC3)nc21
active: Potency [2] 10 µM | Potency [8] 3.98 µM | Potency [11] 3.16 µM
inactive: Potency [1] > 11.4 µM | Potency [4] > 9.22 µM | Potency [5] > 46 µM | Potency [6] | Potency [7] | Potency [10]

CC(=O)Nc1ccc(Cc2ccc3[nH]c(=O)cc(C)c3c2)cc1
inactive: Potency [1] > 11.4 µM | Potency [2] | activity, negative = inhibition [3] -9.78% | Potency [4] > 46 µM | Potency [5] > 9.22 µM | Potency [6] | Potency [7]

C=C(C)COc1ccc2c(c1)CCC1C2CC[C@]2(C)C(=O)/C(=N/O)CC12 (some centres not stated)
inactive: Potency [1] > 11.4 µM | Potency [2] | activity, negative = inhibition [3] 9.84% | Potency [4] > 46 µM | Potency [5] > 9.22 µM | Potency [6] | Potency [7]

COc1ccc(Oc2ncc3nc(CCc4ccccc4)c(=O)n(C4CC4)c3n2)cc1
active: Potency [2] 12.6 µM | Potency [9] 1.58 µM
inactive: Potency [1] > 11.4 µM | activity change, negative = inhibition [12] 5.02% | activity, negative = inhibition [3] -0.549% | Potency [4] > 9.22 µM | Potency [5] > 46 µM | Potency [6] | Potency [10]

CCC1=C(C[C@H]2NCCc3ccccc32)C[C@@H]2c3cc(OC)c(OC)cc3CCN2C1
inactive: Potency [1] > 11.4 µM | Potency [2] | activity, negative = inhibition [3] -23.5% | Potency [4] > 46 µM | Potency [5] > 9.22 µM | Potency [6] | Potency [7]

O=C1C(Cl)=C(Sc2nnc3c4ccccc4c4ccccc4c3n2)C(=O)c2ccccc21
active: Potency [2] 0.398 µM | Potency [9] 1.58 µM
inactive: Potency [1] > 11.4 µM | activity, negative = inhibition [3] -24.6% | Potency [4] > 46 µM | Potency [5] > 9.22 µM | Potency [6] | Potency [7] | Potency [10]

COc1ccccc1-c1ccc2ncnc(NCc3cccnc3)c2c1
active: Potency [2] 0.794 µM | Potency [13] 0.631 µM | Potency [14] 7.94 µM
inactive: Potency [1] > 11.4 µM | activity, negative = inhibition [3] -19.8% | Potency [4] > 46 µM | Potency [5] > 46 µM | Potency [6] | Potency [7] | Potency [10] | outcome [15] | outcome [16]

CC(C)[C@H](Sc1nc(N)nc2nc[nH]c12)C(=O)O
active: Potency [2] 0.316 µM
inactive: Potency [1] > 11.4 µM | activity change, negative = inhibition [12] 9.06% | activity, negative = inhibition [3] 14.2% | Potency [4] > 46 µM | Potency [5] > 9.22 µM | Potency [7]

C[C@@]12CC[C@@H]3[C@@H](CC[C@H]4C[C@@H](O)CC[C@]43C)[C@H]1CC[C@@H]2c1cc(C(F)(F)F)n[nH]1
inactive: Potency [1] > 11.4 µM | activity, negative = inhibition [3] 16.7% | Potency [4] > 46 µM | Potency [5] > 9.22 µM | Potency [6] | Potency [7]
active: Potency [2] 3.98 µM

FC(F)(F)c1cccc(-c2nc3nc(Cl)c(Cl)nc3[nH]2)c1
inactive: Potency [1] > 11.4 µM | Potency [4] > 46 µM | Potency [5] > 9.22 µM | Potency [6] | Potency [7] | Potency [10]
active: Potency [2] 0.398 µM | Potency [8] 3.98 µM

Oc1c(C(O)(c2ccccc2)c2ccc3ccccc3c2O)ccc2ccccc12
active: Potency [2] 1 µM | Potency [8] 0.794 µM | Potency [9] 0.794 µM
inactive: Potency [1] > 11.4 µM | activity, negative = inhibition [3] -10.4% | Potency [4] > 46 µM | Potency [5] > 9.22 µM | Potency [7]

COc1ccc2nc3cc(Cl)ccc3c(Nc3ccc(O)c(CN4CCN(C)CC4)c3)c2c1
inactive: Potency [1] > 11.4 µM | activity, negative = inhibition [3] 23% | Potency [4] > 46 µM | Potency [5] > 9.22 µM | Potency [6] | Potency [7] | activation [11] 26.1%
active: Potency [2] 3.98 µM

O=[N+]([O-])c1ccc(S(=O)(=O)Cc2ccccc2)c2nonc12
inactive: Potency [1] > 11.4 µM | activity change, negative = inhibition [2] -5.3% [at 2.29 µM] | activity, negative = inhibition [3] -2.97% | Potency [4] > 46 µM | Potency [5] > 9.22 µM | Potency [6] | Potency [7]
active: Potency [9] 3.16 µM

Cc1cc(Cc2cc(C)cc(C(C)(C)C)c2O)c(O)c(Cc2cc(C)cc(C(C)(C)C)c2O)c1
active: Potency [8] 3.16 µM | Potency [9] 3.16 µM
inactive: Potency [1] > 11.4 µM | activity change, negative = inhibition [2] -15.6% [at 2.29 µM] | activity, negative = inhibition [3] 6.72% | Potency [4] > 46 µM | Potency [5] > 9.22 µM | Potency [6] | Potency [7]

CCN(CC)CCN1c2ccccc2Sc2ccc3ccccc3c21
inactive: Potency [1] > 11.4 µM | activity, negative = inhibition [3] 4.26% | Potency [4] > 46 µM | Potency [5] > 9.22 µM | Potency [6] | Potency [7]
active: Potency [2] 3.98 µM | Potency [14] 0.631 µM

O=C1c2ccccc2C(O)(O)[C@@]1(O)[C@]1(O)C(=O)c2ccccc2C1(O)O
inactive: Potency [1] > 11.4 µM | activity change, negative = inhibition [2] -7.5% [at 2.29 µM] | activity change, negative = inhibition [12] -0.902% | Potency [4] > 46 µM | Potency [5] > 9.22 µM | Potency [6] | Potency [7] | Potency [8] | activity change, negative = inhibition [13] 11.5% [at 11.4 µM] | Potency [9]
